# Source: ChEMBL document CHEMBL3433997, “St. Jude Leishmania screening dataset” (2016)
# Target: Glucose transporter (Leishmania mexicana) (UniProt O61059)
# Experiment: ST_JUDE_LEISH: Cytotoxicity at 2uM final concentration against transgenic Leishmania Mexicana promastigotes LmGT2 that are glucose transport deficient and complemented with the L. Mexicana glucose transporter 2. Activity is measured by DNA content using SYBR green in vitro
# Assay type: functional
row,Structure (SMILES),inhibition
1,O=C(NC1CC1)c1cnc(N2CCC(Cc3ccccc3)CC2)c(Cl)c1,-0.03%
2,CN1CCN(c2ncnc3ccc(NC(=O)Nc4ccc(Cl)c(Cl)c4)cc23)CC1,5.24%
3,Cc1nnsc1C(=O)Nc1ccc(-c2cccc(-c3nc4cc(C(F)(F)F)ccc4[nH]3)c2)cc1,4.55%
4,CC(C)c1ccc(NC(=O)c2ccc(C(=O)NC3CCN(Cc4ccsc4)C3)cc2)cc1 (stereo not given),0.52%
5,COc1cccc(-c2cccc(-c3ccc(NC(=O)c4ccc([N+](=O)[O-])o4)cc3)n2)c1,23.3%
6,COc1ccc2[nH]cc(C3CCN(CCCCCNC(=O)c4ccc(-c5ccccc5)cc4)CC3)c2c1,2.9%
7,O=[N+]([O-])c1ccc(Nc2nc(N/N=C/c3ccc(-c4ccc([N+](=O)[O-])cc4)o3)nc(Nc3ccccc3)n2)cc1,-5.8%
8,CCc1c[nH]c2c(N3CCCC3=O)cc(C(=O)N[C@@H](Cc3ccccc3)[C@H](O)CNC3CCCCC3)cc12,9.77%
9,Cc1nnsc1C(=O)Nc1ccc(-c2cccc(-c3nc4cccc(C)c4[nH]3)c2)cc1,5.18%
10,OCc1ccc2nc3c(cc2c1)-c1cccc2cccc-3c12,2.11%
11,O=C(Nc1ccc(N2CCN(Cc3cccc(F)c3)CC2)cc1)c1cccs1,4.59%
12,O=C(NCCN1CCCC1)c1cc(-c2ccc(Cl)c(O)c2)c(-c2ccncc2)o1,0.49%
13,CN1CCN(CCCSc2ccc3c(c2)ncn3-c2cc(OCc3ccccc3C(F)(F)F)c(C(N)=O)s2)CC1,0.97%
14,Cc1cccc2nc(-c3ccc(-c4cccc(CNCCc5ccncc5)c4)s3)[nH]c12,2.73%
15,CC(=O)N(C)/N=C/[C@H](CCc1ccccc1)NC(=O)[C@H](CC(C)C)NC(=O)c1cccc(OCCN2CCOCC2)c1,8.5%
16,Cc1[nH]c2ccccc2c1C1CCN(CCCCNC(=O)c2ccc(-c3ccc(C#N)cc3)cc2)CC1,10.3%
17,Cc1nc2ccccc2n1C1CC2CCC(C1)N2CCC1(c2ccccc2)CCN(C(=O)Nc2ccc(C(F)(F)F)cc2)CC1 (stereo not given),1.78%
18,O=C(Nc1cccc(CN2CCN(Cc3cccc(O)c3)CC2)c1)c1cc2ccccc2s1,3.74%
19,CCc1ccc(Cc2cnc3nc(N)nc(N)c3c2C)cc1,8.26%
20,CN(C)CCCn1c(C(=O)OC(c2ccccc2)c2ccccc2)cc2cc(OCc3ccccc3)ccc21,-2.32%
21,c1ccc(Oc2ccc(Nc3ccnc4cc(-c5ccc(CN6CCCCC6)o5)ccc34)cc2)nc1,0.73%
22,CCN(CC)CCOc1c(Cl)cc(Cl)cc1CNCCCNc1cc(=O)c2ccccc2[nH]1,4.06%
23,Cc1cc(OCC2CCCN(c3ncc(C(=O)NC4CC4)cc3Cl)C2)ccc1F (stereo not given),0.81%
24,COc1cc2nc(NCCC(C)C)n3nc(-c4ccccc4)nc3c2cc1OC,-1.51%
25,CCN(CC)CCCOC(=O)c1ccc2c(c1)-c1ccc(C(=O)OCCCN(CC)CC)c3cccc-2c13,4.24%
